A selection: hits, their analogues and other compounds. The true share with any hit is near 1.8%.
p53ts 32C tox: p53ts cell cytotoxicity, permissive temperature; Potency, µM (series often up to 46.1 µM), usual class: cytotoxic; hit rate 0.93% among 130,000; H1299-p53A138V at 32C, ATP luminescence viability, 24 h; note: nearly all actives have a fitted effect of over 55% in size
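H1299-p53 A138V cells (temperature-sensitive p53) exposed 24 h to up to 46 uM compound at 32C, where p53 is wild-type in conformation. Viability read as ATP luminescence and normalised to DMSO and 100 uM tamoxifen. AC50 fitted with the Hill equation.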
p53ts 39C kill: p53ts cell cytotoxicity, nonpermissive temperature | hit rate 1.5% among 130,000 | Potency, µM (top dose mostly 46.1 µM), hits mostly cytotoxic | H1299-p53A138V viability at 39C, ATP luminescence, 24 h; note: nearly all actives have a fitted effect of over 55% in size
IkB signaling: inhibitors of IkB signaling in ABC-DLBCL cells | ABC-DLBCL IkBa-CBG/CBR dual luciferase ratio, 4 h; response scale: scaled: untreated 0%, proteasome inhibitor 100% | Potency, µM (highest dose often 57.1 µM) | hit rate 0.04% among 110,000 | AID 445; active = well fitted curve in the direction sought with a large enough effect in the signal ratio, not every such curve was filed as active; inconclusive = small, poorly fitted or top-dose-only effect, or a change in a side signal; the % refers to the signal ratio;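 note: the direction sought is a rising ratio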
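Curves were fitted separately to fusion (green), unfused (red) and ratio luminescence, then classed by r2, magnitude and activity. Cells: OCI-Ly3, 4 h compound plus doxycycline at 37C; 10 uM MG-132 defined full response.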
Peg3 imprint: inducers of genomic imprint erasure in mouse ES cells. mouse ES Peg3-LacZ reporter, beta-gal luminescence, 40 h. Potency, µM (titrated, usually from 60.7 µM), actives largely listed as activators. hit rate 0.02% among 110,000
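Readout: BetaGlo luminescence (5 min, room temp) for LacZ from the normally silent maternal Peg3 allele in female Peg3LacZ-Neo ES cells. Cells 300/well, 40 h, 37C, 5% CO2. Data normalized per plate to negative controls.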
Of the large screens only hits and unclear results are named; the others gave an inactive call; ! = not active in a repeat. Unless noted, calls come from the whole dose curve; as a rule, active = well fitted curve in the direction sought with a large enough effect; inconclusive = small, poorly fitted or top-dose-only effect, or another doubt; inactive = no such curve, though single readings can be large; an effect the other way counts as inactive or inconclusive.

O=c1c(-c2cccs2)nc2cnc(N3CCNCC3)nc2n1CCc1ccccc1	p53ts 32C tox inconclusive, p53ts 39C kill 16µM
COc1ccc(-c2nc3ccccc3s2)cc1O	p53ts 32C tox 5µM, p53ts 39C kill 2.5µM, IkB signaling inconclusive (no result: Peg3 imprint)
COC(=O)c1ccc(Cn2c(=O)cc(C(F)(F)F)c3c(C)nn(C)c32)cc1	none
O=C(CC(Nc1ccc(Cl)cc1)C(=O)O)c1ccccc1 (stereo not given)	p53ts 32C tox 25µM, p53ts 39C kill inconclusive (no result: IkB signaling, Peg3 imprint)
Cc1ccc(NC(=O)c2c3c(nc4ccccc24)C(=O)N(C2CCCCC2)C3)cc1F	none
CCCCN(C)CCCNC(=O)Cn1ncc2c3ccccc3n(Cc3cc(C)ccc3C)c2c1=O	p53ts 39C kill 2.51µM
COc1ccc(OC)c(NC(=O)Nc2cccc(OCc3cc(=O)n4cc(C)ccc4n3)c2)c1	p53ts 32C tox 6.3µM, p53ts 39C kill 6.3µM, IkB signaling inconclusive
Clc1ccc2nc(-c3ccc(N4CCOCC4)cc3)c(Nc3ccccc3)n2c1	IkB signaling inconclusive
CCCCN(C)S(=O)(=O)c1ccc(C(=O)Nc2nnc(CSC)o2)cc1	p53ts 39C kill 10µM
Cc1ccccc1CCNC(=O)c1ccc2c(c1)nc1n2CCOC1	p53ts 32C tox 7.94µM, p53ts 39C kill 6.31µM
CCOc1ccccc1NS(=O)(=O)c1ccc2oc(=O)c3ncn(C)c3c2c1	p53ts 32C tox inconclusive, p53ts 39C kill 20µM
CC(=O)c1ccc(NC(=O)CSc2cn(CC(=O)N(C(C)C)C(C)C)c3ccccc23)cc1	IkB signaling inconclusive
Cc1cc(C)c(NC(=O)Cn2c(=O)n(Cc3ccc4c(c3)OCO4)c(=O)c3ccccc32)c(C)c1	none
CC(=O)Oc1ccc2c(c1)CCC1C2CC[C@]2(C)C(OC(C)=O)CCC12 (stereo not given in full)	p53ts 32C tox inconclusive, p53ts 39C kill 25.1µM (no result: IkB signaling)
Cc1cccc(C(=O)Nc2nnc(S(=O)(=O)N3CCC(C)CC3)s2)c1	IkB signaling inconclusive
OC[C@H](CCc1c[nH]c2ccccc12)c1c[nH]c2ccccc12	none
CC(=O)N1CCCC1c1nc2ccccc2n1Cc1cc(C)ccc1C (stereo not given)	none
CC(=O)c1cccc(NS(=O)(=O)c2ccc(N/C=C/C(=O)c3ccc(F)cc3)cc2)c1	none (no result: p53ts 32C tox, IkB signaling, Peg3 imprint)
O=C(Nn1cnnc1)c1cc(-c2ccccn2)nc2ccccc12	none
COc1ccc(-c2[nH]nc3nc(-c4cc(OC)c(OC)c(OC)c4)cc(C(=O)O)c23)cc1	p53ts 39C kill inconclusive
COc1ccc(-n2cc(-c3ccc4c(c3)OCO4)n(CC(=O)Nc3cccc(C)c3C)c2=O)c(OC)c1	IkB signaling inconclusive
COc1ccc(CCC(=O)Nc2ccc(-c3noc(-c4ccc(OC)c(OC)c4)n3)cc2)cc1	none
Cc1ccccc1Nc1c(-c2ccc(N3CCOCC3)cc2)nc2cccc(C)n12	p53ts 32C tox inconclusive, p53ts 39C kill 7.9µM, IkB signaling inconclusive
Cc1ccc(C)c2[nH]c(=O)c(CCNC(=O)c3cc4ccccc4o3)cc12	none
O=C(O)CCn1nnc(-c2cccs2)n1	none
Cc1ccn2c(Nc3ccccc3C)c(-c3ccc(N4CCOCC4)cc3)nc2c1	none
Cc1c(C(=O)NCc2ccc(F)cc2)sc2nc(-c3ccc(F)cc3)cn12	none
O=C(Nc1cc2ccc(O)cc2oc1=O)c1ccccc1	p53ts 32C tox inconclusive, p53ts 39C kill 7.9µM
COc1ccc(Nc2nc(N)c3cc(OC)c(OC)cc3n2)cc1	p53ts 32C tox inconclusive, p53ts 39C kill 12.6µM, IkB signaling inconclusive
CN(Cc1ccccc1)C(=O)Nc1ccc2c(c1)N(C)C(=O)c1ccccc1S2	p53ts 32C tox inconclusive, p53ts 39C kill 12.6µM
Cc1ccc(O)c(N=Nc2ccccc2)n1	p53ts 32C tox 20µM, p53ts 39C kill 13µM
COc1ccc([C@@H]2OC[C@]3(COC(C)=O)[C@H](C)C=C(C)[C@@H]2[C@H]3C)cc1	none (no result: p53ts 32C tox, p53ts 39C kill, Peg3 imprint)
Cc1ccc(S(=O)(=O)Nc2cccc(-c3ccc(N4CCC(C)CC4)nn3)c2)s1	p53ts 32C tox 13µM, p53ts 39C kill 4µM, IkB signaling inconclusive
CCCCN(C)CCCNC(=O)Cn1ncc2c3ccccc3n(Cc3ccccc3F)c2c1=O	p53ts 39C kill 12.6µM
Cc1ccc(C(=O)/C=C/Nc2ccccc2C(N)=O)o1	p53ts 32C tox 13µM, p53ts 39C kill 13µM, IkB signaling inconclusive
Cc1cc(C)c(NC(=O)Cn2c(=O)n(Cc3ccc(C(=O)NCc4ccc5c(c4)OCO5)cc3)c(=O)c3ccccc32)c(C)c1	p53ts 32C tox inconclusive, p53ts 39C kill 5.01µM
C=CCn1c(=O)n(CC=C)c(=O)n(CC=C)c1=O	none
Cc1ccc(-n2nc3c(N4CCC(C(=O)NCCc5ccccc5C)CC4)nnc(C)c3c2C)cc1	p53ts 32C tox inconclusive, p53ts 39C kill 20µM, IkB signaling inconclusive
Cc1sc2ncnc(SCc3ccco3)c2c1C	IkB signaling inconclusive
COc1ccc(C(=O)Nc2ccccn2)cc1	none (no result: IkB signaling, Peg3 imprint)
O=C(O)C[C@H](Nc1ccccc1)C(=O)O	none
O=C(O)c1cccc(C[C@H](Br)C(=O)O)c1	none
N[C@@H](Cc1[nH]nc2ccccc12)C(=O)O	Peg3 imprint inconclusive
CCN(CC)CCOC(=O)c1ccc(NC(=O)CSc2cc(=O)n(CC)c3ccccc23)cc1	p53ts 39C kill 10µM, Peg3 imprint inconclusive
CCOc1cc(C(=O)CSc2nnc(CNc3ccc(Cl)cc3)o2)ccc1NC(=O)CC	p53ts 32C tox 16µM, p53ts 39C kill 16µM (no result: Peg3 imprint)
CN1CCc2cccc3c2[C@@H]1Cc1ccc(O)c(O)c1-3	p53ts 32C tox 31.6µM!, p53ts 39C kill 10µM!
CCN1CCN(C(=O)c2cc3c(=O)n4ccccc4nc3n2Cc2ccccc2)CC1	p53ts 32C tox 13µM, p53ts 39C kill 13µM
CC(C)CO/N=C1/C[C@@H](O)[C@@H](O)[C@@H]2[C@@H]3C(=O)N(C4CCCCC4)C(=O)[C@H]3CC[C@@H]12	none (no result: IkB signaling, Peg3 imprint)
CNC1=C(Cl)C(=O)c2ccncc2C1=O	p53ts 32C tox 1.6µM, p53ts 39C kill 4µM (no result: IkB signaling)
Cc1ccc(OCCCn2c(CCNC(=O)C3CCCCC3)nc3ccccc32)c(C)c1	p53ts 39C kill inconclusive, IkB signaling inconclusive
CCc1ccc(-c2[nH]nc3nc(-c4cc(OC)ccc4OC)cc(C(=O)O)c23)cc1	p53ts 39C kill 4µM, Peg3 imprint inconclusive
C/C=C\C1=C(CO)C(=O)[C@@H]2OC2C1=O (stereo not given in full)	none (no result: IkB signaling, Peg3 imprint)
Cc1ccc(C)c(Cn2c3ccccc3c3cnn(CC(=O)NC(C)CCc4ccccc4)c(=O)c32)c1 (stereo not given)	p53ts 39C kill 5.01µM
CC[C@H](CO)NCCN[C@@H](CC)CO	none
Cc1ccc(C(=O)Nc2cccc(C(=O)O)c2)cc1S(=O)(=O)N1CCCC1	p53ts 32C tox 12.6µM, p53ts 39C kill 6.31µM
C=CCNc1nc(-c2cc3ccccc3o2)cs1	p53ts 32C tox 14.1µM, p53ts 39C kill inconclusive (no result: IkB signaling, Peg3 imprint)
COC(=O)CC[C@@H](C)[C@@H]1CC[C@@H]2[C@@H]3CC[C@H]4C[C@@H](O)CC[C@@]4(C)[C@@H]3CC[C@]21C	none

Screening data (PubChem BioAssay)
